# Source: PubChem BioAssay (NCI)
# This is part of a sample that, as a whole, favours compounds with a hit. Of some 83,000 tested, about 20% had one in any assay.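 Growth was measured after 48 h exposure to one concentration of compound in 96-well plates. Values under 10 count as active.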 Values without a mark were called inactive. Active and inactive are the calls of the source.
# Assays:
# Assay in all cases: NCI-60 one-dose screen, 48 h (100 = growth as untreated, 0 = no growth, -100 = all killed)
# Conditions in all cases: 10 µM unless noted
# [1] = test system: NCI-H23 lung
# [2] = test system: NCI-H226 lung
# [3] = test system: NCI-H322M lung
# [4] = test system: HOP-62 NSCLC
# [5] = test system: NCI-H460 lung
# [6] = test system: HOP-92 NSCLC
# [7] = test system: NCI-H522 lung
# [8] = test system: A549/ATCC NSCLC
# [9] = test system: 786-0 renal
# [10] = test system: COLO 205 colon
Compound,growth [1],growth [2],growth [3],growth [4],growth [5],growth [6],growth [7],growth [8],growth [9],growth [10]
O=c1cc(C(F)(F)F)[nH]c(=S)[nH]1,103%,112%,101%,100%,112%,126%,99.4%,98.1%,104%,109%
CC(=O)c1cccc(N(C)S(=O)(=O)c2ccc(C)cc2)c1,93%,95.7%,90.4%,92.8%,104%,72.3%,82.9%,95.9%,94%,116%
Cc1nc(C)c(C(=O)O)cc1C(=O)O,101%,110%,126%,106%,112%,103%,108%,116%,112%,131%
O=C(CC(CC(=O)c1ccccc1)c1ccccn1)c1ccccc1,92.9%,95.7%,102%,105%,102%,94.7%,95.1%,98.5%,113%,101%
COC1OC(C(COC(C)=O)OC(C)=O)C(OC(C)=O)C(OC(C)=O)C1OC(C)=O (stereo not given),112%,99.4%,115%,99.3%,112%,128%,103%,106%,107%,116%
Cc1cc2c(C(C)C)c(O)c(O)c(C=Nc3ccccc3[N+](=O)[O-])c2c(O)c1-c1c(C)cc2c(C(C)C)c(O)c(O)c(C=Nc3ccccc3[N+](=O)[O-])c2c1O,71.4%,82.8%,89.2%,83.4%,87%,61%,64.4%,52%,96.1%,94.7%
CCOC(=O)c1ccc(Nc2sc(C(=O)c3ccc(Br)cc3)c(N)c2C#N)cc1,45.4%,56%,37.9%,24%,13.1%,40.1%,8.98% (active),30.7%,22.8%,11.4%
CSCC[C@@H]1C(=O)N(C)[C@H](C(C)(C)C)N1C(=O)c1ccccc1,101%,102%,97.6%,103%,112%,108%,107%,101%,106%,113%
S=C(NCc1ccccc1)N1CCC(CCCC2CCN(C(=S)NCc3ccccc3)CC2)CC1,90%,91.4%,118%,97.2%,106%,77.5%,80.2%,95.5%,101%,110%
CN1C(=O)NC(c2ccc(Cl)cc2)(c2ccc(Cl)cc2)C1=O,98.2%,94.1%,119%,125%,111%,58.4%,108%,115%,106%,122%
CN(C)c1ccc2c(N(C)C)cc(N(C)C)nc2c1,97.5%,83.2%,64.9%,82.1%,82.7%,69.8%,79.3%,98.5%,94.8%,65%
Nc1c(Br)cc(O)c2c1C(=O)c1ccccc1C2=O,32.8%,108%,98.7%,117%,102%,70.9%,54%,96.1%,106%,135%
CC(C)(C)[Si](C)(C)OCC1OC(n2cnc3c(N)ncnc32)CC1OS(C)(=O)=O (stereo not given),106%,101%,109%,104%,105%,98.5%,99%,99.4%,103%,110%
CC(=O)OC/C(C)=C\CC(C)COC(C)=O (stereo not given),112%,103%,102%,96.9%,102%,69.8%,110%,106%,96.7%,104%
CC1(C)CC(=O)C=C(N)C1,88.1%,103%,106%,103%,121%,109%,89.6%,94.8%,106%,134%
O=C1C=CC(=O)C2=C1CCCC2,86.4%,79.6%,92%,92.4%,95.9%,135%,94%,95.8%,107%,110%
O=S(Cc1ccccc1)/C(=C/NC(=S)Nc1cc(Cl)ccc1Cl)c1ccccc1 (stereo not given),97.1%,101%,93.7%,92.8%,107%,101%,85%,96.8%,102%,109%
CCCCNC(=O)c1ccc(OCC)cc1,101%,96%,102%,101%,103%,93.1%,95.6%,98.6%,98.3%,106%
CC(C)c1ccccc1NC(=O)N1CCC(C(C)C)CC1,107%,95.4%,97.7%,107%,107%,95.8%,106%,101%,103%,117%
O=C(NCc1ccccc1)c1cccc([N+](=O)[O-])c1,110%,105%,96.7%,94.6%,103%,77.8%,84.1%,88.2%,94.9%,116%
CCCCCC(=O)OCCC1CCCCC1,96.2%,101%,99.9%,98.6%,105%,70%,95%,98.4%,106%,101%
Cc1ccccc1CC(N)C(=O)O (stereo not given),98.2%,115%,98.6%,103%,109%,92.3%,112%,107%,107%,114%
CS(=O)(=O)c1ccc(/C=C\C(=O)O)cc1,106%,96.1%,108%,99.5%,94.3%,94%,99.5%,106%,108%,109%
CCCCCCCCCCCCCCCCCCSC(=N)N,63.5%,84.1%,88%,81.6%,52.7%,11.1%,90.1%,80.6%,61.9%,3.95% (active)
C/C(=N\N=C(/C)c1cccc([N+](=O)[O-])c1)c1cccc([N+](=O)[O-])c1,90.3%,111%,96.1%,74.3%,86.4%,87.5%,57.3%,79.3%,77.4%,79.8%
CCOc1ccccc1NC(=O)CCl,71.4%,86.3%,107%,99.8%,97.3%,103%,56.1%,100%,108%,104%
CCCCN(C(=O)CC)c1ccccc1,99.9%,107%,97.9%,105%,103%,109%,95.3%,96.5%,99.2%,99.7%
CC(=O)N(CCCCCCN(C(C)=O)C(C)=O)C(C)=O,108% [100 µM],101% [100 µM],108% [100 µM],112% [100 µM],109% [100 µM],106% [100 µM],102% [100 µM],106% [100 µM],96% [100 µM],134% [100 µM]
O=c1n(CC2CO2)c(=O)n(CC2CO2)n1CC1CO1 (stereo not given),55.2%,85.9%,94%,46%,4.78% (active),48.6%,31.4%,49.4%,36.9%,70.1%
CN(C(=S)S(=O)(=O)C12CC3CC(CC(C3)C1)C2)c1ccccc1,97.5%,93.3%,114%,116%,110%,71.2%,46.1%,95.1%,89.8%,88.5%
